Screens: PubChem BioAssay, several laboratories
Shown are actives, neighbours in structure and some others; about 2.4% of the full set was active somewhere.
APOBEC3G inh: inhibitors of human APOBEC3G DNA deaminase. Q9HC16. recombinant A3G, ssDNA deamination FAM/TAMRA fluorescence. inhibition, % at 20 µM. 0.28% of 330,000 active;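 active means inhibition of at least 40% at 20 µM, with no more than 30% in the related APOBEC3A deaminase screen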;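 further: plate controls were DMSO wells with A3G for no effect and wells lacking A3G enzyme for full effect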
Target sequence (Q9HC16 whole entry, looked up): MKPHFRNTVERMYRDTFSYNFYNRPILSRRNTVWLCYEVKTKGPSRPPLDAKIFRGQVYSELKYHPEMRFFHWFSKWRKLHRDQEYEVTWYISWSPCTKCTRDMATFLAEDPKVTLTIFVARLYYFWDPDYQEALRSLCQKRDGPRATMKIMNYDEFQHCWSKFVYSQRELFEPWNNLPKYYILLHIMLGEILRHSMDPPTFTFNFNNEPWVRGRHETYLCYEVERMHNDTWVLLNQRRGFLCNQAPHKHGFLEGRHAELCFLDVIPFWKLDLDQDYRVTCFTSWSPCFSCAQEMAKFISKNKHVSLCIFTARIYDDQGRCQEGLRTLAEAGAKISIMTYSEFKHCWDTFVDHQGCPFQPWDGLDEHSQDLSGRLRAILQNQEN
M18AAP inhibitor: PfM18AAP enzyme inhibition; recombinant PfM18AAP, H-Glu-NHMec fluorogenic cleavage; inhibition, % at 7.35 µM; 1.2% of 290,000 active;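 active means inhibition above the campaign mean inhibition over all tested compounds plus 3 SD, cut at about 28% in these data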;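 further: 0% = plate median of test compound wells and 100% = 2 mM ZnCl2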
PfG6PD inh: PfG6PD (Plasmodium falciparum) enzyme inhibition. 0.78% of 350,000 active. AID 504690. PfGluPho enzyme, NADPH resazurin-diaphorase fluorescence. inhibition, % at 20 µM;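 active means inhibition reaching at least a set limit at 20 µM in the primary screen, cut at about 59% in these data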;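 further: 0% = DMSO wells with substrate and 100% = DMSO wells lacking glucose-6-phosphate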
APOBEC3A inh: human APOBEC3A DNA deaminase inhibition | AID 493011 | recombinant A3A, FAM/TAMRA ssDNA deamination fluorescence | 0.41% of 330,000 active | inhibition, % at 20 µM;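 active means at least 40% inhibition at 20 µM here, with at most 30% in a related deaminase screen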;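 further: plate controls were A3A with DMSO for no effect and wells lacking A3A enzyme for full effect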
Target sequence (P31941 whole entry, looked up): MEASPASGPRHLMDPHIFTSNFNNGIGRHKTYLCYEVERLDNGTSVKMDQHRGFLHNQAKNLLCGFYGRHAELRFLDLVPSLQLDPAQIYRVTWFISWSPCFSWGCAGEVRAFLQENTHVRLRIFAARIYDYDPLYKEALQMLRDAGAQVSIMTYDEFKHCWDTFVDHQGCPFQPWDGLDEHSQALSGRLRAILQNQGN
Yeast superoxide: lowers age-related superoxide in aged yeast cells. S. cerevisiae aged cells, superoxide DHE fluorescence; hits give low values. superoxide response (% of plate mean), % at 10 µM. 0.18% of 330,000 active;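 active means superoxide response under a set limit, about three screen SD below normal, cut at about 65% in these data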;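 further: yeast aged for seven days with compound at 30 °C before DHE staining; 100% = average MFI of all compound-treated wells on the plate with controls excluded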
Superoxide pick: yeast aging superoxide inhibition, cherry pick confirmation | shares compounds with Yeast superoxide | S. cerevisiae aging, superoxide DHE fluorescence; hits give low values | superoxide response (% of plate), % at 10 µM | 1% of 850 active | AID 434994;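 active means superoxide signal below 65% of the plate average of sample wells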;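 further: cells aged with compound for 7 days at 30 degrees C before staining; 100% equals mean DHE fluorescence of all compound wells on the plate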
DHE counter: DHE fluorescence interference, counter-screen artifact; shares compounds with Yeast superoxide; S. cerevisiae BY4741, flow cytometry; hits give low values; fluorescence response, % at 10 µM; 850 tested, under 10 active; AID 435000;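 active means fluorescence response below 15%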;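 further: percent of the mean fluorescence averaged over all compound wells on the plate; lower means stronger quenching of DHE signal or ROS scavenging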
Active calls of the source: *; x = no result given.

SMILES | APOBEC3G inh | M18AAP inhibitor | PfG6PD inh | APOBEC3A inh | Yeast superoxide | Superoxide pick | DHE counter
COc1ccc(/C=N/NC(=O)CCN2CCN(c3ccccc3)CC2)c(OC)c1OC | -4 | 0 | -3 | -5 | 62* | 108 | 106
COc1ccc2c(c1)sc1nc(=O)ccn12 | -7 | 5 | -6 | -4 | 106 | x | x
CCOc1cc(CNc2ccc(O)cc2)cc(Br)c1OCc1ccccc1F | -7 | 14 | 36 | -4 | 85 | x | x
CCOC(=O)C1=CN(CC)S(=O)(=O)NC1CC (stereo unspecified) | 3 | x | -3 | 4 | 112 | x | x
O=C(NC(=S)NNC(=O)c1cnccn1)c1ccc(Cl)cc1 | 4 | -4 | -13 | -1 | 53* | 111 | 92
Nc1nc(SCc2ccccc2)n[nH]1 | -4 | -1 | -4 | -3 | 115 | x | x
CCn1c2ccccc2c2cc(NC(=O)CC(C)=O)ccc21 | -10 | -10 | 6 | -9 | 95 | 101 | 93
CC(=O)N1CCc2cc(Br)cc(S(=O)(=O)NCCCN(C)Cc3ccccc3)c21 | -6 | -3 | 4 | -3 | 100 | x | x
Cc1nc2cc(-c3ccc(Br)cc3)[nH]n2c(=O)c1Cl | -5 | -5 | 15 | -6 | 101 | 94 | 90
COC(=O)CN(C)C(=O)c1ccc(OC2CCN(S(=O)(=O)N(C)C)CC2)cc1 | -8 | -1 | -9 | -4 | 104 | x | x
COc1cccc(CNC(=O)c2ccc(CS(=O)(=O)Cc3ccccc3C)o2)c1 | 1 | 2 | -2 | 3 | 103 | x | x
COc1ccccc1NS(=O)(=O)c1ccc(C)c(NS(=O)(=O)c2cc(C(=O)O)cc(C)c2C)c1 | -3 | -7 | -10 | 1 | 98 | x | x
CN(C(=O)CN1CCN(c2ccc([N+](=O)[O-])cn2)CC1)c1ccccc1 | -11 | 9 | -2 | -4 | 130 | 96 | 103
COc1ccc(CN2CCN(Cc3ccc(Br)cc3)CC2)c(OC)c1OC | -14 | -5 | -9 | -4 | 46* | 94 | 89
Cc1ccccc1NC(=O)c1nc(S(C)(=O)=O)ncc1Cl | 0 | -44 | 17 | 1 | 108 | 99 | 91
CS(=O)(=O)Nc1ccccc1C(=O)N1CCN(c2ccccc2)CC1 | -3 | -3 | x | -1 | 84 | 111 | 110
O=C(/C=C/c1ccccc1)NC(=S)NNC(=O)Cc1cccs1 | 8 | 13 | -13 | 7 | 50* | 87 | 88
O=C(CN1C(=O)c2ccccc2S1(=O)=O)Nc1cccc(S(=O)(=O)N2CCCCC2)c1 | -6 | x | 3 | -2 | 126 | x | x
CC(=O)c1ccc(NC(=O)CSc2n[nH]c(-c3cccnc3)n2)cc1 | -6 | -17 | -1 | -1 | 104 | x | x
COc1ccc(C(O)c2cnc(C)n2Cc2ccccc2)cc1 (stereo unspecified) | x | x | -14 | x | x | x | x
COc1ccc(CCNC(=O)c2ccc(OCC(=O)N3CCOCC3)c(OC)c2)cc1 | 0 | x | 13 | 28 | 100 | x | x
CN(c1ccccc1)S(=O)(=O)c1ccccc1Br | -11 | x | 14 | -2 | 85 | 87 | 89
COc1ccc(/C=C2\SC(=S)N(CCCC(=O)Nc3ccc(C(=O)O)cc3)C2=O)cc1OC | -7 | 0 | -4 | -3 | 63* | 93 | 97
Cc1cccc(C(=O)NNC(=O)c2ccc(F)cc2)c1 | 1 | 0 | 16 | 2 | 69 | x | x
O=C(c1ccccn1)N1CCCC(N2CCN(c3cccc(C(F)(F)F)c3)CC2)C1 (stereo unspecified) | 0 | 10 | -13 | -1 | 123 | x | x
SMILES | APOBEC3G inh | M18AAP inhibitor | PfG6PD inh | APOBEC3A inh | Yeast superoxide | Superoxide pick | DHE counter
CCCNC(=O)CSc1nnc(-c2ccc(F)cc2)o1 | -9 | -4 | 0 | -4 | 127 | 117 | 100
Cc1ccc(S(=O)(=O)N(C)C[C@@H]2Oc3ccc(NC(=O)Nc4cccc5ccccc45)cc3C(=O)N([C@H](C)CO)C[C@H]2C)cc1 | -6 | x | 18 | 0 | 101 | x | x
Cc1cccc(NC(=O)CSCC(=O)Nc2cc(C(F)(F)F)ccc2N2CCOCC2)c1 | x | x | 40 | x | x | x | x
COc1ccccc1N(C)S(=O)(=O)c1ccc(C)c(C(=O)NCc2ccccn2)c1 | -9 | x | 2 | -6 | 82 | x | x
COc1ccc(Br)cc1CN(C)C(=O)c1ccncc1 | -4 | -1 | 2 | -1 | 108 | x | x
Cc1ccc(Cl)cc1N1CCN(C(=O)c2ccc3c(c2)CCN3S(C)(=O)=O)CC1 | 3 | 6 | x | 6 | 103 | x | x
COCCN1C(=O)N[C@H](c2cccc(C(F)(F)F)c2)C(C(=O)OC)=C1C | -7 | 9 | x | 5 | x | x | x
C[C@H](NC(=O)c1ccccc1)C(=O)OCC(=O)Nc1sccc1C(N)=O | 2 | x | 7 | 3 | 92 | x | x
N#Cc1c(F)cccc1NCc1cccnc1 | -11 | 0 | -11 | -8 | 56* | 97 | 94
Fc1cccc2sc(Nc3nc4ccccc4s3)nc12 | -8 | 1 | 21 | -3 | 65* | 93 | 109
O=C(C[C@H]1C/C=C\CCCCC(=O)OC[C@H]2CCCN2C1=O)N[C@H](CO)Cc1ccccc1 | -7 | x | 14 | -4 | 100 | x | x
COc1ccc(C2(c3ccc(OC(C)=O)cc3OC(C)=O)CC(c3ccccc3)NC(=S)N2)cc1 (stereo unspecified) | -6 | -3 | 18 | -4 | 61* | 120 | 123
CC1CCCCN1S(=O)(=O)c1ccc(C(=O)Nc2nnc(C3=COCCO3)o2)cc1 (stereo unspecified) | -4 | 7 | -20 | 3 | 126 | 94 | 101
CC(=O)Nc1ccc(Nc2nnc(-c3ccc(C)c(S(=O)(=O)NCCO)c3)c3ccccc23)cc1 | 0 | 4 | -3 | -4 | 101 | x | x
[O-][n+]1c2ccccc2[n+]([O-])c2cc(O)ccc21 | 40 | 16 | 6 | 47 | 51* | 61* | 90
CSc1ccccc1C(=O)N1CCN(c2ccc(F)cc2)CC1 | -2 | -8 | -9 | 0 | 95 | 109 | 90
Cc1ccc(-c2nnc(Nc3ccc(C(N)=O)cc3)c3ccccc23)cc1S(=O)(=O)NCC1CCCO1 (stereo unspecified) | -6 | 7 | 21 | -5 | 95 | 112 | 100
N#CCC(=O)N/N=C/c1ccc(Cl)cc1 | -7 | 26 | -38 | 1 | 96 | x | x
CCOCCCN(Cc1cc2cc(C)cc(C)c2[nH]c1=O)C(=O)N(CC)CC | 0 | -3 | 3 | 0 | 102 | x | x
Cc1nc2ccc(NC(=O)c3cc(S(=O)(=O)N4CCOCC4)ccc3C)cc2s1 | -4 | 5 | 4 | 2 | 95 | x | x
COc1ccc(S(=O)(=O)N2CC=C(C(=O)NC3CCCC3)CC2)cc1 | 1 | 1 | 6 | 2 | 63* | 103 | 93
O=[N+]([O-])c1ccc(NN=Cc2ccccc2O)nc1 | x | x | 10 | x | x | x | x
O=C(CSc1nc2ccccc2o1)N1CCN(S(=O)(=O)c2ccc3ccccc3c2)CC1 | -10 | 5 | 10 | -2 | 64* | 111 | 117
CC1C(=O)NN=C1C(=O)N/N=C\c1ccc(O)cc1O (stereo unspecified) | -3 | 15 | -35 | -3 | 60* | 94 | 94
O=c1[nH]n2c(=O)c3c([nH]c2c1N=Nc1cccc(Cl)c1)CCC3 | x | 11 | -5 | x | 112 | x | x
CCN(CC)C(=O)CSC1=Nc2ccccc2C2=NC(Cc3c[nH]c4ccccc34)C(=O)N12 (stereo unspecified) | -1 | 3 | 14 | 0 | 65* | 104 | 91
O=C(NCc1cnc2ccccn12)C1CCC(=O)N(Cc2ccccc2F)C1 (stereo unspecified) | -1 | -1 | -12 | 0 | 97 | x | x
COc1cc2[nH]c3c(Cl)ncnc3c2cc1OC | -2 | 2 | 2 | 4 | 99 | x | x
